The values that follow come from PubChem BioAssay AID1476 (National Center for Advancing Translational Sciences (NCATS), 2009).

The structures appear in SMILES notation. Among all 200,000 compounds or so, about 4,500 (2.2%) were called active. Not shown: some 12% with an inconclusive outcome. The call rests on the fitted dose curve; in most records, active means well fitted inhibition curve with a large enough effect; inconclusive means small, poorly fitted or top-dose-only effect, or effect the other way; inactive means flat fitted curve, though single readings scatter. The full list was thinned out, with actives kept by preference.
Potency means the concentration at half of the fitted maximal effect.

Cruzipain (Trypanosoma cruzi), sequence (P25779 123-467 limits assumed): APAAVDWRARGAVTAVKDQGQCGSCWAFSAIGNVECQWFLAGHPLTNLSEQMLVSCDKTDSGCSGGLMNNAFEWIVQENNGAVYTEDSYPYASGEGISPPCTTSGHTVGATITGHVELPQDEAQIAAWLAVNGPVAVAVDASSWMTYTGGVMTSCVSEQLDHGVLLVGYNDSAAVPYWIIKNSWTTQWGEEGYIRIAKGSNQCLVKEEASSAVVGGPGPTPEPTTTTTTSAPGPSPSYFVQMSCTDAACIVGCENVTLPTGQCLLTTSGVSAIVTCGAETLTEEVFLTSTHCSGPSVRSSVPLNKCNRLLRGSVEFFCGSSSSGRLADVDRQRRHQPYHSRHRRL

This test concerns the target Cruzipain (Trypanosoma cruzi) (UniProt P25779). The test can be described thus: qHTS Assay for Promiscuous and Specific Inhibitors of Cruzain (without detergent). Further: nearly all actives have a fitted effect of over 40% in size.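 On max response, negative = inhibition: plate controls were enzyme without inhibitor for no effect and buffer without enzyme for full effect.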 Particulars: purified cruzain, Z-FR-AMC fluorescence, no detergent. The method, boiled down: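 Detergent-free condition (0.00005% Triton X-100) in acetate buffer pH 5.5 with DTT. 1.5 nM enzyme and compound were pre-mixed 15 min, then 2 uM Z-FR-AMC substrate added; reaction progress from fluorescence change between first and third reads (60 s).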
On to `CC(C)Oc1c(Br)cc(Br)cc1/C=N/NC(N)=S`, for which the Potency is 0.158 µM (active).
`Cc1ccc(N2C(=O)C(Cc3ccccc3)NC2=S)cc1` (stereo not drawn): the max response, negative = inhibition was -8.99% (inactive).
With `COc1ccc(C2=NC(c3ccncc3)=Nc3ccc(Br)cc3N2)cc1`, the max response, negative = inhibition was 11.4% (inactive).
With `CCOC(=O)c1cccc(NS(=O)(=O)c2cc(-c3cnc(C)o3)ccc2OC)c1`, the max response, negative = inhibition was 1.23% (inactive).
For `Cc1cc2[nH]ncc2cc1NC(=S)NC(=O)c1ccccc1`, the max response, negative = inhibition is 0.868% (inactive).
For the compound `O=C(Nc1nc(-c2ccc3c(c2)OCO3)cs1)c1ccncc1`, the max response, negative = inhibition is -29.2% (inactive).
With `COc1ccc(C)cc1NC(=O)C(OC(=O)c1cccc(S(=O)(=O)N(C)c2ccccc2)c1)c1ccccc1` (stereo not drawn), the Potency was 7.94 µM (active).
Take `Cc1ccc(C(=O)COC(=O)c2cccc(N3C(=O)c4c(C)nc5ccccc5c4C3=O)c2)cc1C`: the Potency is 7.94 µM (active).
On to `O=c1cc(CO)oc(CN2CCC(Cc3ccccc3)CC2)c1O`, for which the max response, negative = inhibition is -8.62% (inactive).
Take `COc1ccc2cc(CNc3ccc(OC)c(OC)c3)c(=O)n(CC(=O)Nc3ccccc3F)c2c1`: the max response, negative = inhibition was 13.9% (inactive).
`O=C(Nc1cccc(F)c1)c1ccc(S(=O)(=O)N2CCCC2)cc1`: the max response, negative = inhibition was 6.1% (inactive).
The same measure, in the same setting: for `CC(=O)Nc1ccc(NC(=O)c2cc3sccc3n2Cc2ccc(F)cc2)cc1` the value was 23.5% (inactive).
As for `Cc1ccc(-n2ncc3c(=O)n(Cc4cccc(C(F)(F)F)c4)cnc32)cc1C`, the max response, negative = inhibition is 6.16% (inactive).
Regarding `CCOC(=O)c1cccc(NS(=O)(=O)c2cn(C)c(C)n2)c1`, the max response, negative = inhibition is 6.22% (inactive).
On to `COc1cccc(NC(=O)N2CCN(C(=O)c3nsc4ccccc34)CC2)c1`, for which the max response, negative = inhibition was 16.2% (inactive).
On the same count and under the same terms, then `CCOC(=O)c1c(NC(=S)Nc2ccccc2C)sc2c1CCC2`, with -25.8% (inactive); and `CCOC(=O)c1csc(NC(=O)Nc2cccc(OC)c2)n1`, with 8.19% (inactive); and `Cc1cccc2c1-c1sc(C(=O)Nc3ccc(F)cc3F)cc1CO2`, with -26.4% (inactive).
For `Cc1ccc(-c2nc3ccccc3[nH]2)cc1NC(=O)c1sc2ccccc2c1Cl`, the Potency is 7.94 µM (active).
As to `O=C(CSc1ncc(-c2ccccc2)[nH]1)Nc1ccc(F)cc1F`, the max response, negative = inhibition is 8.99% (inactive).
Take `CS(=O)(=O)c1ccc2nc(NC(=O)C3CCCCC3)sc2c1`: the max response, negative = inhibition was 6.38% (inactive).
Take `O=C(CN1CCN(c2ccc(Cl)cc2)CC1)N1CCCC1`: the max response, negative = inhibition is -5.28% (inactive).
The same measure, in the same setting: then `CCOc1ccc(C(=O)N2CCN(CCc3ccccn3)CC2)cc1`, with -2.86% (inactive); and `CC(C)NC(=O)C(=O)NCCN1CCN(S(=O)(=O)c2ccc(Cl)cc2)CC1`, with -2.28% (inactive).
Take `Cc1noc2ncnc(NCc3ccccc3Cl)c12`: the max response, negative = inhibition was -9.31% (inactive).
As to `O=C(O)c1ccc(NC(=O)c2cccs2)cc1`, the max response, negative = inhibition was -2.86% (inactive).
As for `O=C(NC(=S)Nc1cc(C(F)(F)F)ccc1N1CCOCC1)c1ccc(-c2cccc(Cl)c2)o1`, the Potency is 10 µM (active).
`COc1ccc(NC(=O)CCNS(=O)(=O)c2ccc3c(c2)CCCC(=O)N3)cc1Cl`: the max response, negative = inhibition was -2.51% (inactive).
As to `Cc1ccc(-c2nnc(SCC(=O)NCc3ccccc3)nc2-c2ccc(C)cc2)cc1`, the max response, negative = inhibition is -17.5% (inactive).
In the case of `COc1ccc(C2CC(c3cccs3)=Nc3ccccc3S2)cc1OC` (stereo not drawn), the max response, negative = inhibition was 13.4% (inactive).
For the compound `COc1cc2nc(SCc3ccc(F)cc3)n3nc(CCn4c(C)nc5ccccc54)nc3c2cc1OC`, the max response, negative = inhibition was -7.57% (inactive).
Still for that read-out and setting: then `CCN(CC)S(=O)(=O)c1ccc2c(c1)c(=O)c(C(=O)N1CCN(c3cccc(Cl)c3)CC1)cn2C`, with 15.1% (inactive); and `Cc1ccc(NC2(C#N)C(=O)Nc3ccccc32)cc1` (stereo not drawn), with -4.74% (inactive); and `CCOc1ccc(N(CC)S(=O)(=O)N2CCCC(C(=O)NCc3ccc(SC)cc3)C2)cc1` (stereo not drawn), with 16% (inactive).
Turning to `COc1ccc(Cc2nnc(NS(=O)(=O)Cc3ccccc3)s2)cc1`, the max response, negative = inhibition was -1.39% (inactive).
The same measure, in the same setting: for `CCc1ccc(S(=O)(=O)c2nnn3c2nc(NCc2ccccc2OC)c2cc(Cl)ccc23)cc1` the value was -14.3% (inactive); for `CCCc1nc2ccccc2c(C(=O)OCC(=O)c2ccc3c(c2)NC(=O)CO3)c1CC`, -2.97% (inactive).
Regarding `CCN(CC)S(=O)(=O)c1ccc2c(c1)N(CC(=O)NCc1ccccc1)C(=O)CS2`, the max response, negative = inhibition is 1.54% (inactive).
Take `Cc1cnc(NC(=O)CSc2nnc(-c3ccc(Cl)cc3Cl)n2N)s1`: the max response, negative = inhibition was -2.62% (inactive).
As for `O=C(NNc1c2ccccc2nc2ccccc12)c1cc2ccccc2cc1O`, the Potency was 7.94 µM (active).
For the compound `Cc1cccc(NC(c2cccc(F)c2)c2ccc3ccc(C)nc3c2O)n1` (stereo not drawn), the max response, negative = inhibition was 9.47% (inactive).
Take `c1ccc2[nH]c(NCCN3CCOCC3)nc2c1`: the max response, negative = inhibition is -8.64% (inactive).
Same read-out and setting: for `Cc1cccc(NC(=O)COc2ccccc2C)n1` the value was 10.4% (inactive).
For the compound `Cc1cccc(CNC(=O)c2cnc3sc(N4CCCCC4)nn3c2=O)c1`, the max response, negative = inhibition was 13.2% (inactive).
In the case of `COc1ccc(CNC(=O)CSCc2nc(-c3ccccc3F)oc2C)cc1`, the max response, negative = inhibition is -2.99% (inactive).
As to `N#CCSc1nc2c(c(=O)n1Cc1ccccc1)C1(CCCC1)Cc1ccccc1-2`, the Potency is 12.6 µM (active).
Take `Cc1ccc(-c2nn3c(=O)cc(CN4CCN(C(=O)Nc5cccc(C(F)(F)F)c5)CC4)nc3s2)cc1`: the max response, negative = inhibition was -9.63% (inactive).
With `Fc1ccc(-c2nn(-c3ccccc3Cl)c3c2cnc2ccccc23)cc1`, the max response, negative = inhibition is 4.61% (inactive).
On to `O=C(CCCCn1c(=O)[nH]c2ccccc2c1=O)NCc1ccc2c(c1)OCO2`, for which the max response, negative = inhibition is 8.55% (inactive).
Consider `CCc1ccccc1OCCSc1nc(-c2cccs2)nc2cc(=O)[nH]n12`, for which the Potency is 3.16 µM (active).
On to `CCc1ccc(NC(=O)CCCc2nnc3n(CCCOC)c(=O)c4sccc4n23)cc1`, for which the max response, negative = inhibition was 1.39% (inactive).
With `COc1ccccc1NC(=O)CN1C(=O)c2ccccc2Sc2ccc(C(=O)N3CCCC3)cc21`, the max response, negative = inhibition is 4.29% (inactive).
For `O=[N+]([O-])c1ccc(N2CCN(S(=O)(=O)c3ccc4ccccc4c3)CC2)cc1NCc1ccco1`, the Potency was 7.94 µM (active).
Regarding `O=C(Cc1ccc(-c2ccccc2)cc1)NC(c1ccccc1)c1ccccc1`, the Potency was 25.1 µM (active).
With `CCOC(=O)N1CCN(C(=O)c2cc3c(ccc4ccccc43)oc2=O)CC1`, the max response, negative = inhibition is -18.3% (inactive).
On to `COc1cc(C(=O)NCC(c2ccc(Cl)cc2)N2CCOCC2)cc(OC)c1OC` (stereo not drawn), for which the max response, negative = inhibition is 9.67% (inactive).
Consider `Cc1cc(C)c(NC(=O)Cn2c(SCC(=O)NCc3ccccc3)nc3ccccc32)c(C)c1`, for which the max response, negative = inhibition was 7.19% (inactive).
Regarding `CC(C)c1cc(C(N)=O)c(NC(=O)c2cccc(COc3ccc(Br)cc3)c2)s1`, the Potency was 5.01 µM (active).
On to `Cc1oc2ncnc(N3CCOCC3)c2c1C(=O)NCCc1ccccc1`, for which the max response, negative = inhibition was 3.49% (inactive).
Take `COc1ccc(CNC(=O)c2cc3cccc(OC)c3oc2=O)cc1`: the max response, negative = inhibition was -1.78% (inactive).
Consider `O=C(/C=C/Nc1ccccc1)c1cnc(-c2ccccc2)s1`, for which the Potency is 12.6 µM (active).
Same read-out and setting: then `Cc1c(C)n(Cc2ccc(Cl)cc2)c2ccc(C(=O)N3CCN(c4ccccc4F)CC3)cc12`, with 12.6 µM (active).
Consider `Cc1ccsc1C(=O)OCC(=O)c1cc2ccccc2o1`, for which the max response, negative = inhibition is 2.71% (inactive).
Regarding `Cc1cc(N2CCN(S(=O)(=O)c3ccc(C)c(C)c3)CC2)c2ccccc2n1`, the max response, negative = inhibition was 1.17% (inactive).
For `O=C(Cn1cnc2c(nnn2Cc2ccc(F)cc2)c1=O)NCc1ccc2c(c1)OCO2`, the max response, negative = inhibition was -6.08% (inactive).
`CC1(c2cccc([N+](=O)[O-])c2)CC(C)(C)N(C(=O)c2ccccc2)c2ccccc21` (stereo not drawn): the max response, negative = inhibition was -29.1% (inactive).
With `COC(=O)c1ccccc1NC(=O)Cn1c(=O)cc(C)c2c(C)nn(-c3cccc(Cl)c3C)c21`, the max response, negative = inhibition is 1.01% (inactive).
For the compound `C=CC(C1=CC(=O)C=CC1=O)c1ccc(O)cc1` (stereo not drawn), the max response, negative = inhibition was -6.77% (inactive).
`O=C(CN1CCSc2ccccc21)N1CCN(c2ccccc2)CC1`: the max response, negative = inhibition was -4.92% (inactive).
For `Brc1ccc2c(c1)NC(c1cccnc1)=NC(c1ccccc1)=N2`, the max response, negative = inhibition was 2.72% (inactive).
With `COc1ccc(C2=NN(C(=O)c3cccnc3)C(c3ccccc3)C2)cc1` (stereo not drawn), the max response, negative = inhibition was 7.92% (inactive).
In the case of `COc1ccccc1-c1nc(C(F)(F)F)c(OC)o1`, the max response, negative = inhibition was -2.62% (inactive).
`COc1cc2c(cc1OC)C(C(C)C)=NC(C)(C)C2`: the Potency was 20 µM (active).
As to `COc1ccc(NC(=O)Cn2c(=O)n(CCC(C)C)c(=O)c3cccnc32)cc1Cl`, the max response, negative = inhibition was -5% (inactive).
On to `NC(=O)CSc1nc2c(oc3ccccc32)c(=O)n1Cc1ccccc1`, for which the max response, negative = inhibition is 1.12% (inactive).
Turning to `O=C(CSCc1cnn(-c2ccccc2)c1-n1cccc1)NCc1ccc(Cl)cc1`, the max response, negative = inhibition is 5.64% (inactive).
Consider `O=C(NC(=S)Nc1ccc(NC(=O)c2cccs2)cc1)c1ccc([N+](=O)[O-])cc1`, for which the Potency was 12.6 µM (active).
Regarding `Cc1cccc(N(C)C(=O)CS(=O)(=O)c2cccc3nsnc23)c1`, the max response, negative = inhibition is -1.79% (inactive).
As for `O=c1cc(Cn2nnc(-c3ccc(Cl)cc3)n2)nc2sccn12`, the max response, negative = inhibition is 0.777% (inactive).
Consider `CCOC(=O)c1c(NC(=O)c2cc(-c3ccc(Cl)cc3)on2)sc2c1CCCC2`, for which the max response, negative = inhibition was 3.1% (inactive).
Consider `COc1ccccc1CNC(=O)C(Cc1ccccc1)NS(=O)(=O)c1ccc2c(c1)oc(=O)n2C` (stereo not drawn), for which the max response, negative = inhibition is -15.4% (inactive).
For `O=C(Nc1ccc2c(c1)OCO2)c1ccc(N2C(=O)c3ccccc3C2=O)cc1`, the Potency is 6.31 µM (active).
For `C=CCNc1nnc(SCC(=O)N2CCCCC2)c2ccccc12`, the Potency is 20 µM (active).
`Cc1ccc(CCNC(=O)c2ccc(CNS(=O)(=O)c3ccc(C)cc3)cc2)cc1`: the max response, negative = inhibition was -23% (inactive).
For `CCc1ccc(NC(=O)CN2C(=O)C(c3ccccc3)=NC23CCCCCC3)cc1`, the max response, negative = inhibition is -25.9% (inactive).
For `CCc1nnc(SCc2nc(-c3cccc(C)c3)oc2C)c2cc3sc(C)cc3n12`, the max response, negative = inhibition is -17.8% (inactive).
As to `O=C(Nc1ccc2c(c1)OCO2)c1cc(-c2cccc(Cl)c2)on1`, the max response, negative = inhibition is -7.12% (inactive).
Consider `O=C(NCc1ccc2c(c1)CCN2C(=O)c1ccccc1)Nc1cc(F)ccc1F`, for which the max response, negative = inhibition was -19.6% (inactive).
The same measure, in the same setting: then `COc1ccc(CNC(=O)CCc2c(C)nn(-c3ccc(N4CCCC4)nn3)c2C)cc1`, with 3.65% (inactive); and `COc1ccc(CNC(=O)Cn2nnc(-c3ccccc3F)n2)cc1`, with -5.04% (inactive).
On to `C/C(=N\Nc1nc2ccccc2[nH]1)c1cccs1`, for which the Potency was 25.1 µM (active).
For the compound `COc1ccc(OC)c(C2C3=C(N=c4s/c(=C\c5cccc(O)c5)c(=O)n42)c2ccccc2CC3)c1` (stereo not drawn), the Potency is 3.16 µM (active).
`Cc1ccc(Cc2nc3ccccc3nc2SCC(=O)Nc2cccc(C(F)(F)F)c2)cc1`: the max response, negative = inhibition is -25% (inactive).
